Assay results taken from PubChem BioAssay.
The source made the active and inactive calls. Unless noted, no rule for the calls is given here.

Columns and labels:
[1] = tested on: Wnt5a (protein binding on small-molecule microarray); experiment: small molecules binding Wnt5a protein – biophysical, small-molecule microarray, 635/667 nm fluorescence, primary screen (AID 1142); conditions: 635 nm fluorescence, higher = more signal;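 also: fluorescence read at 667 nm with signal to noise per printed feature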
[2] = ATP-based viability of Huh7 replicon cells – cell-based, CellTiter-Glo luminescence, basal, 48 h, cytotoxicity control for HCV replication inhibitor project, primary screen (AID 1143); conditions: higher = more signal, called active from +8 up or from −8 down;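 also: Huh7 hepatoma cells carrying a hepatitis C replication reporter with no stimulus; test concentration not given here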
[3] = Pseudomonas biofilm growth suppression – PAO1 strain, BacTiter-Glo luminescence, LB-PBS, primary screen (AID 1144); conditions: P. aeruginosa PAO1 biofilm, 12 h, higher = more signal
[4] = basal CRE-LacZ reporter activity in PC12 – cell-based, unstimulated, primary screen (AID 1145); conditions: no forskolin, luminescence, 4.5 h, higher = more signal, called active from +8 up or from −8 down
[5] = forskolin-driven CRE-LacZ activity in PC12 – cell-based, CRE-LacZ reporter, forskolin-stimulated, primary screen (AID 1146); conditions: luminescence, 4.5 h, higher = more signal, called active from +8 up or from −8 down;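 also: PC12 cells with 6xCRE LacZ reporter stimulated by forskolin 10 µM; beta-galactosidase reporter signal reflecting CREB driven transcription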
[6] = molecular target: Streptavidin (Streptomyces avidinii) (UniProt P22629); experiment: compounds binding control protein streptavidin – biophysical, small-molecule microarray, 635/667 nm fluorescence, artefact control for SMM compound annotation, primary screen (AID 1147); conditions: higher = more signal;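 also: signal reflects streptavidin binding to arrayed compounds as a control protein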
[7] = probe aInhba binding on compound microarray – biochemical, small-molecule microarray, 635/667 nm fluorescence, primary screen (AID 1148); conditions: higher = more signal;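 also: score merges 667nm spot fluorescence with signal-to-noise for antibody binding to printed compounds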
Torsin-1A (Homo sapiens) [8] = molecular target: Torsin-1A (Homo sapiens) (UniProt O14656); experiment: TOR1A wild-type binding on microarray – cell lysate, small-molecule microarray, lysate, 635/667 nm, primary screen (AID 1149); conditions: COS7 hTOR1A-WT lysate, 635 nm fluorescence, higher = more signal
Torsin-1A (Homo sapiens) [9] = molecular target: Torsin-1A (Homo sapiens) (UniProt O14656); experiment: torsin A mutant lysate binding on microarrays – cell lysate, small-molecule microarray, COS7 lysate, 635/667 nm fluorescence, primary screen (AID 1150); conditions: COS7 hTOR1A mutant lysate, 635 nm fluorescence, higher = more signal;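 also: score pools 667 nm emission and signal to noise measuring lysate protein binding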
[10] = tested on: Sonic hedgehog protein (Shh); experiment: Sonic hedgehog microarray binding compounds – biochemical, small-molecule microarray, 635/667 nm fluorescence, primary screen (AID 1151); conditions: 635 nm fluorescence, higher = more signal;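 also: Shh protein binding to compounds spotted on small-molecule microarray slides; score combines spot fluorescence intensity with signal-to-noise across triplicate slides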
[11] = optical density shifts of acrAB sulA E. coli – strain DRC41, OD650, 48 h, E. coli filamentation inducer project, primary screen (AID 1152); conditions: higher = more signal, called active from +8 up or from −8 down;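 also: E. coli MC1000 strain DRC41 lacking acrAB efflux pump and sulA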
[12] = probe aLefty1 binding on compound microarray – biochemical, small-molecule microarray, 635/667 nm fluorescence, primary screen (AID 1153); conditions: higher = more signal;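 also: score merges spot fluorescence with signal-to-noise ratio from the scanned slide images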
[13] = plasmodial surface anion channel blockers, osmotic lysis – cell-based, P. falciparum Indochina, OD700, 1 h, primary screen (AID 1154); conditions: P. falciparum Indochina infected RBC osmotic lysis, higher = more signal, called active from +8 up or from −8 down
[14] = plasmodial surface anion channel blockers, osmotic lysis – cell-based, P. falciparum Indochina, OD700, 2 h, primary screen (AID 1155);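 also: lysis reports solute entry through the parasite surface anion channel PSAC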; conditions: P. falciparum Indochina infected erythrocytes, higher = more signal, called active from +8 up or from −8 down
[15] = changes in parasitized red cell lysis, either direction – P. falciparum Indochina, OD700, 3 h, PSAC antagonist project, primary screen (AID 1156); conditions: P. falciparum-infected erythrocytes, osmotic lysis, higher = more signal, called active from +8 up or from −8 down
[16] = plasmodial surface anion channel blockers, osmotic lysis – cell-based, P. falciparum Indochina, OD700, 18 h, primary screen (AID 1157); conditions: P. falciparum Indochina infected erythrocytes, osmotic lysis OD700, 18 h; higher = more signal, called active from +8 up or from −8 down
[17] = S6 kinase pathway phospho-S6 level changes – cell-based, A549, cytoblot, luminescence, serum-stimulated, primary screen (AID 1158); conditions: 5 h, higher = more signal;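 also: serum-stimulated A549 lung adenocarcinoma cells; signal is phosphorylated S6 detected by cytoblot immunostaining with HRP secondary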
[18] = molecular target: NADPH oxidase 2 (Homo sapiens) (UniProt P04839); experiment: compounds shifting NOX2 Amplex Red fluorescence – cell-based, HEK293-NOX2, PMA-stimulated, NOX inhibitor project, primary screen (AID 1159); conditions: 45 min, higher = more signal, called active from +8 up or from −8 down; also: test concentration not given here
[19] = molecular target: NADPH oxidase 4 (Homo sapiens) (UniProt Q9NPH5); experiment: compounds shifting NOX4 Amplex Red fluorescence – cell-based, HEK293-NOX4, tetracycline-induced, NOX inhibitor project, primary screen (AID 1160); conditions: HEK293-NOX4, Amplex Red H2O2 fluorescence, 45 min; higher = more signal, called active from +8 up or from −8 down
[20] = molecular target: NADPH oxidase 5 (Homo sapiens) (UniProt Q96PH1); experiment: compounds shifting NOX5 Amplex Red fluorescence – cell-based, HEK293-NOX5, NOX inhibitor project, primary screen (AID 1161); conditions: HEK293-NOX5, ionomycin, 45 min, higher = more signal
Sequence of NADPH oxidase 5 (Homo sapiens) (Q96PH1 whole entry, looked up): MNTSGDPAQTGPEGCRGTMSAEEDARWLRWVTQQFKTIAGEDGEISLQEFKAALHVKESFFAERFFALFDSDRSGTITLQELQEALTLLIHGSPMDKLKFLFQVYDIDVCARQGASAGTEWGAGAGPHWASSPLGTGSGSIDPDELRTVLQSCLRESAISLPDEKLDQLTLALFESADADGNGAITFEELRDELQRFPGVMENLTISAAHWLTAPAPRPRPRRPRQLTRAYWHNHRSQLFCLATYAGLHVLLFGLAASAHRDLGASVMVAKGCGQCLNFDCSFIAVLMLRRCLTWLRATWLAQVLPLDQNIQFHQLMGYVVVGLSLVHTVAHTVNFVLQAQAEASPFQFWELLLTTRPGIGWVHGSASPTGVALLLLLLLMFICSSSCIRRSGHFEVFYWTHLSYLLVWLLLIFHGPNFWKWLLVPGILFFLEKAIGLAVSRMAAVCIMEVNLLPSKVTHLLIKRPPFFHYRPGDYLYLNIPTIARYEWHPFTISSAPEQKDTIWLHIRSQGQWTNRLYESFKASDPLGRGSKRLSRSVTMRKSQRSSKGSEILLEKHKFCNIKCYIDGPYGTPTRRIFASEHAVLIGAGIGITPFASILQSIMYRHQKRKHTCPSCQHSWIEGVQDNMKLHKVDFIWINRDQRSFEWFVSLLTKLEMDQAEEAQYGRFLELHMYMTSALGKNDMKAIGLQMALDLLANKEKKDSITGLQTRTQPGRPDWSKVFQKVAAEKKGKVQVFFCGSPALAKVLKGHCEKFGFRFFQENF

Sequence of Streptavidin (Streptomyces avidinii) (P22629 whole entry, looked up): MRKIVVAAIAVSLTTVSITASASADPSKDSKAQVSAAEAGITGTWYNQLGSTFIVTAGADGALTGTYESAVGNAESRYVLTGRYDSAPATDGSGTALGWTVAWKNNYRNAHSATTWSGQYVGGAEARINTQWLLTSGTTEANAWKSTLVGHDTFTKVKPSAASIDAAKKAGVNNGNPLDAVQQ
Sequence of NADPH oxidase 4 (Homo sapiens) (Q9NPH5 whole entry, looked up): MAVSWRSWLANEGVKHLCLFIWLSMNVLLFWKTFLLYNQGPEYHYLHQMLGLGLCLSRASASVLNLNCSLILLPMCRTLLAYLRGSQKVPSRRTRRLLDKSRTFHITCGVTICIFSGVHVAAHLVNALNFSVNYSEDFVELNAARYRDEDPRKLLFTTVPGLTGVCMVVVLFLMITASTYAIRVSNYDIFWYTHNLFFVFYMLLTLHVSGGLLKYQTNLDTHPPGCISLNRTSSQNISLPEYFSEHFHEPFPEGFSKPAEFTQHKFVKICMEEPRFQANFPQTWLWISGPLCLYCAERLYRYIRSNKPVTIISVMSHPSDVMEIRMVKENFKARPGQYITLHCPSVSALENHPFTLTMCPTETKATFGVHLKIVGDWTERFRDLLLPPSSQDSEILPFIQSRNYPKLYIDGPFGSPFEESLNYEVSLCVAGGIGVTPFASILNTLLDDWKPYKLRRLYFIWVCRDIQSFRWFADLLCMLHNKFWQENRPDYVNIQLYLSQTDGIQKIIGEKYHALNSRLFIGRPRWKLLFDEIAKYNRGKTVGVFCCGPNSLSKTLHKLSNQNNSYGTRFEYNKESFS
Sequence of NADPH oxidase 2 (Homo sapiens) (P04839 whole entry, looked up): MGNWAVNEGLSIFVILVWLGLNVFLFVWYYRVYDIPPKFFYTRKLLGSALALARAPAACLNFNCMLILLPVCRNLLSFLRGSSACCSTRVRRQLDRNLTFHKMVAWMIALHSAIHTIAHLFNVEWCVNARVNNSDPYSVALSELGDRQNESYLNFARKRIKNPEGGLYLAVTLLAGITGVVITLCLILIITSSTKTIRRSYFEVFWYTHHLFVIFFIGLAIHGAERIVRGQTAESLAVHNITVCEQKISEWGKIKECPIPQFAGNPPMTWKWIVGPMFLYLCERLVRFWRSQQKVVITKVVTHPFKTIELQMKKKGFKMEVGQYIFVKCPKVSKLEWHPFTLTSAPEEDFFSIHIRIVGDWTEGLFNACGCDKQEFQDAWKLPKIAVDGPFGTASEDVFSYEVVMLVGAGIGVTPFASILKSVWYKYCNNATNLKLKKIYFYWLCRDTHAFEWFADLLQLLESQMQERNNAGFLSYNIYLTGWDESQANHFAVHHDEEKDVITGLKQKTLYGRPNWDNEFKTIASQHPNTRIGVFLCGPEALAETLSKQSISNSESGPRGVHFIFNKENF
Sequence of Torsin-1A (Homo sapiens) (O14656 whole entry, looked up): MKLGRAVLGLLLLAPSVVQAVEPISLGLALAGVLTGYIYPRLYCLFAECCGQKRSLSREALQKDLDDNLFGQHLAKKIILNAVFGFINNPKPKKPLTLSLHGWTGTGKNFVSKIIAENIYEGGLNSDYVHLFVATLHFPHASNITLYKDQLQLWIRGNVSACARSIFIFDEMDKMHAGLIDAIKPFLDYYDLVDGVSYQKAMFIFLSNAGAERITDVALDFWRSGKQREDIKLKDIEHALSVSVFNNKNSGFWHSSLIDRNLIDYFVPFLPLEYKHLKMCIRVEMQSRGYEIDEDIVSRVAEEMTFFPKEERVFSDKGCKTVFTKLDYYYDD

Compound | composite z-score [1] | z-score [2] | z-score [3] | z-score [4] | z-score [5] | composite z-score [6] | composite z-score [7] | composite z-score (Torsin-1A (Homo sapiens) [8]) | composite z-score (Torsin-1A (Homo sapiens) [9]) | composite z-score [10] | z-score [11] | composite z-score [12] | z-score [13] | z-score [14] | z-score [15] | z-score [16] | z-score [17] | z-score [18] | z-score [19] | z-score [20]
C=CCN1C(=O)[C@@]2(O[C@@H](CCO)[C@H]([Si](C)(C)c3ccc(OC)cc3)[C@H]2C)c2cc(N3C(=O)COc4ccccc43)ccc21 | 0.564 | -7.99 (inactive) | 0.798 (inactive) | 26 (active) | -4.06 (inactive) | 0.83 | -0.101 | -0.048 | -0.0358 | 0.531 | -0.37 (inactive) | 0.0012 | 24.5 (active) | 11.4 (active) | -0.122 (inactive) | 2.68 (inactive) | 0.175 | -0.548 (inactive) | -0.111 (inactive) | 0.0948
CC(c1ccccc1)C(O)C1C=CC2C(=O)N(c3ccccc3)C(=O)C2N1Nc1ccccc1F (stereo not given) | 0.0426 | -2.63 (inactive) | -1.29 (inactive) | 0.173 (inactive) | 0.406 (inactive) | 0.527 | -0.125 | -0.468 | 0.0393 | -0.0558 | 0.207 (inactive) | 0.0146 | 0.784 (inactive) | -0.11 (inactive) | -0.597 (inactive) | -0.865 (inactive) | 0.0297 | -0.652 (inactive) | -0.714 (inactive) | 0.381
CN(C)CCCN1C(=O)[C@@]2(c3ccc([N+](=O)[O-])cc3)CC(=O)N(C3CCCCC3)[C@@H]2c2ccc(CO)cc21 | 0.131 | -1.79 (inactive) | -1.09 (inactive) | -0.464 (inactive) | -0.477 (inactive) | 0.161 | -0.101 | -0.954 | -0.288 | -0.93 | 0.493 (inactive) | 0.412 | -0.275 (inactive) | -0.249 (inactive) | -1.12 (inactive) | -1.73 (inactive) | 0.759 | -0.209 (inactive) | 0.632 (inactive) | 0.56
COc1ccc([Si](C)(C)[C@H]2[C@H](CCO)O[C@@]3(C(=O)N(Cc4cccc(N5C(=O)c6cccc7cccc5c67)c4)c4ccccc43)[C@@H]2C)cc1 | 0.346 | -6.95 (inactive) | 0.0998 (inactive) | -0.011 (inactive) | -1.37 (inactive) | 0.343 | -0.176 | -0.697 | -0.318 | 0.329 | 0.0084 (inactive) | -0.012 | 1.54 (inactive) | 2.2 (inactive) | 0.712 (inactive) | 1.31 (inactive) | 1.26 | -0.139 (inactive) | 0.61 (inactive) | 1.6
O=C1OCCC=C[C@H]2OC34C=CCN(c5ccc6ccccc6c5)C(=O)[C@H]3N(CCCCCCO)C(=O)[C@@H]4C12 (stereo not given in full) | -0.315 | -0.211 (inactive) | -0.0556 (inactive) | 0.0605 (inactive) | 0.771 (inactive) | -1.1 | -0.179 | 2.39 | 2.75 | -0.305 | 0.901 (inactive) | -0.0536 | 0.856 (inactive) | 0.712 (inactive) | 0.738 (inactive) | 0.426 (inactive) | 1.08 | 1.42 (inactive) | 0.441 (inactive) | 2.68
[N-]=[N+]=NCc1ccccc1[C@H]1OC(c2ccc(OCCCO)cc2)=N[C@@]1(Cc1ccccc1)C(=O)O | 0.631 | -1.01 (inactive) | 0.564 (inactive) | -1.19 (inactive) | -0.609 (inactive) | 1.37 | -0.0477 | 0.112 | 0.381 | -0.22 | -1.02 (inactive) | -0.166 | 17.6 (active) | 1.59 (inactive) | -0.907 (inactive) | 0.246 (inactive) | -0.239 | 0.861 (inactive) | 1.27 (inactive) | 1.65
C=CC[C@@]1(C(=O)NCCN2CCOCC2)N=C(c2ccc(OCCCO)cc2)O[C@@H]1c1ccccc1CN=[N+]=[N-] | 0.13 | -4.2 (inactive) | -0.557 (inactive) | 0.526 (inactive) | -1.22 (inactive) | 0.349 | -0.197 | 0.598 | 1.16 | -0.0578 | -0.121 (inactive) | 0.0193 | 24.4 (active) | 13.4 (active) | 2.29 (inactive) | 0.203 (inactive) | 1.15 | -0.842 (inactive) | 0.908 (inactive) | -0.701
C=CC[C@@]1(C(=O)OC)N=C(c2ccc(OCCCO)cc2)O[C@@H]1c1ccccc1CN=[N+]=[N-] | 0.0122 | -4.22 (inactive) | -0.88 (inactive) | -1.03 (inactive) | -1.5 (inactive) | -0.233 | -0.212 | 0.0478 | -0.249 | 0.838 | 1.24 (inactive) | 0.0674 | 26.9 (active) | 18.7 (active) | -0.26 (inactive) | 3.48 (inactive) | 1.79 | -4.05 (inactive) | 0.419 (inactive) | -3.1
